# Reference: PMC7862700, “An all-to-all approach to the identification of sequence-specific readers for epigenetic DNA modifications on cytosine”
# Assays:
# Assay in all cases: DAPPL (digital affinity profiling via proximity ligation, sequencing); 10 mM Tris-HCl pH 7.5, 50 mM NaCl, 1 mM DTT, 4% glycerol, room temperature, 30 min; GST-TFs on glutathione beads, 16-mer random dsDNA library, 0.1% formaldehyde crosslink after washing; high values mean tight binding
# FEV = target: T1, FEV (Homo sapiens, UniProt Q99581 1-238); conditions: protein: recombinant; tags: N-terminal GST; dsDNA, one strand shown
# T1 sequence: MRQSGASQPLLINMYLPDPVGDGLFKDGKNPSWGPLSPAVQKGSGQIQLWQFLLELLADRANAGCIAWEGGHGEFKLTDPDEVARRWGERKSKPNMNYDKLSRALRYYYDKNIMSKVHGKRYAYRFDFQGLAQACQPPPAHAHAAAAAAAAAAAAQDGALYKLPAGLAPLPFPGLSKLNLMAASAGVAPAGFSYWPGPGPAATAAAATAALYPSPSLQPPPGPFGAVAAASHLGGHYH
# Summary of the method: (§1)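 Yeast served to express human transcription factors as GST fusions, which were then captured on glutathione beads and labelled with DNA barcodes. Pooled with a tag-only sample, they were incubated with 200 nmole of a 16-mer random double-stranded DNA library for 30 min at room temperature in Tris/NaCl/DTT/glycerol buffer, washed, crosslinked with 0.1% formaldehyde, ligated by proximity, amplified by PCR and sequenced. Dividing each hexamer's read frequency for a factor by its frequency for the tag-only sample gives the binding signal.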
# ETV5 = ETV5 (Homo sapiens, UniProt P41161 1-510); conditions: protein: recombinant; tags: N-terminal GST; dsDNA, one strand shown
# Sequence of ETV5 (P41161 whole entry): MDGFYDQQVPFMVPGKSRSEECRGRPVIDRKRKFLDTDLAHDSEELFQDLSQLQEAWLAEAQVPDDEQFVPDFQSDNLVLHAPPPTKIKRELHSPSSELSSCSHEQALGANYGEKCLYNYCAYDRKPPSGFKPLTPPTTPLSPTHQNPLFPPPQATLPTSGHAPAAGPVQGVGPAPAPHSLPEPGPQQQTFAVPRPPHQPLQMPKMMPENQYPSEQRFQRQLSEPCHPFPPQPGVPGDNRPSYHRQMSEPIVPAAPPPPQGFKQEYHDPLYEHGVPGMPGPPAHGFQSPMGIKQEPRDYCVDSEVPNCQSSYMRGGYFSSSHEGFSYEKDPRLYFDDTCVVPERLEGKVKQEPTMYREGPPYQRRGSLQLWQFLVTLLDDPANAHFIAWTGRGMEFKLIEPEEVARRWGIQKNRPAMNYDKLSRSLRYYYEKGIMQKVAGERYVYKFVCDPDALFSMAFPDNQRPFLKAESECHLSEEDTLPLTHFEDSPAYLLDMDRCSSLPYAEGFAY
# Summary of the method: as §1
# HSF1 = HSF1 (Homo sapiens, UniProt Q00613 1-529); conditions: protein: recombinant; tags: N-terminal GST; chain copies: 3; dsDNA, one strand shown
# Sequence of HSF1 (Q00613 whole entry): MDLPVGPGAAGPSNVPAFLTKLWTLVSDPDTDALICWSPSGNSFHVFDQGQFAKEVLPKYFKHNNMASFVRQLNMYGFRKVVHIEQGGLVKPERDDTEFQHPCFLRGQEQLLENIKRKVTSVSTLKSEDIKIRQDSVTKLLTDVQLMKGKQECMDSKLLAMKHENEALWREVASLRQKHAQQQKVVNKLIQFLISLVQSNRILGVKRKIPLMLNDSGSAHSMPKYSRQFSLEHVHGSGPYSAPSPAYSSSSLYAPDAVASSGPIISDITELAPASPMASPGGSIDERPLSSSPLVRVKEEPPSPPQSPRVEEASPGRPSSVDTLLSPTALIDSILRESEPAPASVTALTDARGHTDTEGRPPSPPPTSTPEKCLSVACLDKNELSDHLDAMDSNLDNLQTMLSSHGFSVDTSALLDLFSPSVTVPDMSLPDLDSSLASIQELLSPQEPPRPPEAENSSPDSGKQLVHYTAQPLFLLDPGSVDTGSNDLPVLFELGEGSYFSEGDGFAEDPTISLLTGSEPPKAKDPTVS
# Summary of the method: as §1
# SPIC = target: T2, SPIC (Homo sapiens, UniProt Q8N5J4 1-248); conditions: protein: recombinant; tags: N-terminal GST; dsDNA, one strand shown
# T2 sequence: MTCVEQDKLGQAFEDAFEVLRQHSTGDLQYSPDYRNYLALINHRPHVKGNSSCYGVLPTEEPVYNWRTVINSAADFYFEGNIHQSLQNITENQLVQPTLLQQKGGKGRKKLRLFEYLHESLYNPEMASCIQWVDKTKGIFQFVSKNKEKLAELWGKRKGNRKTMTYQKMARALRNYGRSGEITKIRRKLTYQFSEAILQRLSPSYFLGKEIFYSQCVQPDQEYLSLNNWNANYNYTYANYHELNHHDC
# Summary of the method: as §1
# ELF4 = ELF4 (Homo sapiens, UniProt Q99607 1-663); conditions: protein: recombinant; tags: N-terminal GST; dsDNA, one strand shown
# Sequence of ELF4 (Q99607 whole entry): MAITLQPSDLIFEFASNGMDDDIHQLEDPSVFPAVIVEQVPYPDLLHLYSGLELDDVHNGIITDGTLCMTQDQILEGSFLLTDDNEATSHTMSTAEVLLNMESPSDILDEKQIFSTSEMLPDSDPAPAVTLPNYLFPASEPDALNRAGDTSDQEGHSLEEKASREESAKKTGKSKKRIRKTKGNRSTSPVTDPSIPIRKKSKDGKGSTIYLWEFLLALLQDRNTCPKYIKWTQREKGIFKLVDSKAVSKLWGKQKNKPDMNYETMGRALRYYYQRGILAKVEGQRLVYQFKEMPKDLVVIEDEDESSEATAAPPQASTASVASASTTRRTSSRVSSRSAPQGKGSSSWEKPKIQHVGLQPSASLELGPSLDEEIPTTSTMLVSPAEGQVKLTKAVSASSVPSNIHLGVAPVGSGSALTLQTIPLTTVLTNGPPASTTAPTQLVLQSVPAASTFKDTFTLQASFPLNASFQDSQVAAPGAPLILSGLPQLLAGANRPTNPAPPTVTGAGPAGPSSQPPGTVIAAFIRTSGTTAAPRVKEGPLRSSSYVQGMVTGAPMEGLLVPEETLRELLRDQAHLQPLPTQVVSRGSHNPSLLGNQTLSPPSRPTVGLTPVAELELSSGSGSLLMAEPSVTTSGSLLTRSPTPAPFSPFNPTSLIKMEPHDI
# Summary of the method: as §1
# ELK4 = target: T3, ELK4 (Homo sapiens, UniProt P28324-2 1-405); conditions: protein: recombinant; tags: N-terminal GST; dsDNA, one strand shown
# T3 sequence: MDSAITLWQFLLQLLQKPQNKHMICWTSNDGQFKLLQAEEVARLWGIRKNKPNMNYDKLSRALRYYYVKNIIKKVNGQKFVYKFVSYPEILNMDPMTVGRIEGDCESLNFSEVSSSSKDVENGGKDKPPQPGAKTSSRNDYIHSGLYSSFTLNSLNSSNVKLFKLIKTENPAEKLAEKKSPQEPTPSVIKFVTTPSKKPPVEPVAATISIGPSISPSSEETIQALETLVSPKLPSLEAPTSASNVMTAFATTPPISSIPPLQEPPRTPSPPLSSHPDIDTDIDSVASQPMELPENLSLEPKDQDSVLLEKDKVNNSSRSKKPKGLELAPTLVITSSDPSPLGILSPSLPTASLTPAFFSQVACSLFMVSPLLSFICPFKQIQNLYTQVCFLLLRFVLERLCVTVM
# Summary of the method: as §1
# ETV2 = target: T4, ETV2 (Homo sapiens, UniProt O00321 1-342); conditions: protein: recombinant; tags: N-terminal GST; dsDNA, one strand shown
# T4 sequence: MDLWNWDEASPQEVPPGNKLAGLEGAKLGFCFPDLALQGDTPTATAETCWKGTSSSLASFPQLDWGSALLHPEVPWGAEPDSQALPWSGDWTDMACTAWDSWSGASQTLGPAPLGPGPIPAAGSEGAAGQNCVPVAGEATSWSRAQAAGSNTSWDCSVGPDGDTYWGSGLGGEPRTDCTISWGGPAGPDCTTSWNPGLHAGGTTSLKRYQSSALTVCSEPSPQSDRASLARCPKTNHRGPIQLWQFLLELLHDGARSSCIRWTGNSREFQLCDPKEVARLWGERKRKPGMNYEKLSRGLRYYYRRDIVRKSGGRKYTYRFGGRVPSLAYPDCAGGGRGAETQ
# Summary of the method: as §1
# ELF3 = target: T5, ELF3 (Homo sapiens, UniProt P78545 1-371); conditions: protein: recombinant; tags: N-terminal GST; dsDNA, one strand shown
# T5 sequence: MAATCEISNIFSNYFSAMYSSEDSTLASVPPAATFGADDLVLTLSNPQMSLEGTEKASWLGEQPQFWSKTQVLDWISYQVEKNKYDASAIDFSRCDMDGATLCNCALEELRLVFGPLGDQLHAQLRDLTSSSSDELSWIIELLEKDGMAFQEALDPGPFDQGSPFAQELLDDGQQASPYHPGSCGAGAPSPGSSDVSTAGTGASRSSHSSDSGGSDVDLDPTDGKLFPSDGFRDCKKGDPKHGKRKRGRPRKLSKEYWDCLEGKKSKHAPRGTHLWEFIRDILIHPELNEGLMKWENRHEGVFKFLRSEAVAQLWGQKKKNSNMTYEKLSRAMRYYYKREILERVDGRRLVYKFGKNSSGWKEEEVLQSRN
# Summary of the method: as §1
# CRX = CRX (Homo sapiens, UniProt O43186 1-299); conditions: protein: recombinant; tags: N-terminal GST; dsDNA, one strand shown
# Sequence of CRX (O43186 whole entry): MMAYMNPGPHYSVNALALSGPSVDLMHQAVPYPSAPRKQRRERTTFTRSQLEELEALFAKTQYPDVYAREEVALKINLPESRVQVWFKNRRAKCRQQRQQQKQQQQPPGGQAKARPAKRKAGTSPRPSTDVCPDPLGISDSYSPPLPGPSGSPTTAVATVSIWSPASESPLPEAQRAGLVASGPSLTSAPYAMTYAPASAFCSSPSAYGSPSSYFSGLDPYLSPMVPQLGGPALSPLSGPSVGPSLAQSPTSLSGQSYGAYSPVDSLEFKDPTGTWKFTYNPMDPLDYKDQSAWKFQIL
# Summary of the method: as §1
# ETV1 = ETV1 (Homo sapiens, UniProt P50549 1-477); conditions: protein: recombinant; tags: N-terminal GST; dsDNA, one strand shown
# Sequence of ETV1 (P50549 whole entry): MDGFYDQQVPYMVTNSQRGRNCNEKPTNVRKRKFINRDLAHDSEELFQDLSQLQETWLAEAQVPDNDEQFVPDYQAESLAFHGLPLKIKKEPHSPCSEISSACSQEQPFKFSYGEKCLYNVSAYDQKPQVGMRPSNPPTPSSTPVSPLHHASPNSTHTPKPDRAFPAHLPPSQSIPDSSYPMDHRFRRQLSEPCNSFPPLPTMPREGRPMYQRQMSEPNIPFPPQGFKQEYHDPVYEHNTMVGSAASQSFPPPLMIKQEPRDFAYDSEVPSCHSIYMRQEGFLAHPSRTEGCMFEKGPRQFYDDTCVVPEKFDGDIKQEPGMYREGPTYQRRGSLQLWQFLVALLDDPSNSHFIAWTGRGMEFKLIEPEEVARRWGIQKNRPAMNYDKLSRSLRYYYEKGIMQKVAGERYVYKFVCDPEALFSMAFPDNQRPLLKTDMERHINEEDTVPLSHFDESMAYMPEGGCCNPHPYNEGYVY
# Summary of the method: as §1
# ERF = target: T6, ERF (Homo sapiens, UniProt P50548 1-548); conditions: protein: recombinant; tags: N-terminal GST; dsDNA, one strand shown
# T6 sequence: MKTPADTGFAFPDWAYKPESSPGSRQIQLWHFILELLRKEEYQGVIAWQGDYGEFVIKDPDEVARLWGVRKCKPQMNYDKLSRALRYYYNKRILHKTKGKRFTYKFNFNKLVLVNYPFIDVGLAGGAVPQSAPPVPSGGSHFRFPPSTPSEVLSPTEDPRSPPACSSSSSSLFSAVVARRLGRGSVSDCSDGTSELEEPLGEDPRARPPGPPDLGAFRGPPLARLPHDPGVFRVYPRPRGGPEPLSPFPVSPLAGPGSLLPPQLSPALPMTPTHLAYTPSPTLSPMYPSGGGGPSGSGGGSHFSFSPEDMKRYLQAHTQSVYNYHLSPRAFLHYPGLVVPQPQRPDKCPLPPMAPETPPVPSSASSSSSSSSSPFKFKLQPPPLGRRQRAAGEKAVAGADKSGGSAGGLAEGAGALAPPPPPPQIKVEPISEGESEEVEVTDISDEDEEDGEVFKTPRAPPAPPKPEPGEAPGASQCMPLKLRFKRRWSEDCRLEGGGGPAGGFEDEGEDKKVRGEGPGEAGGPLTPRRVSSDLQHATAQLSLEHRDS
# Summary of the method: as §1
# ETV3L = target: T7, ETV3L (Homo sapiens, UniProt Q6ZN32 1-361); conditions: protein: recombinant; tags: N-terminal GST; dsDNA, one strand shown
# T7 sequence: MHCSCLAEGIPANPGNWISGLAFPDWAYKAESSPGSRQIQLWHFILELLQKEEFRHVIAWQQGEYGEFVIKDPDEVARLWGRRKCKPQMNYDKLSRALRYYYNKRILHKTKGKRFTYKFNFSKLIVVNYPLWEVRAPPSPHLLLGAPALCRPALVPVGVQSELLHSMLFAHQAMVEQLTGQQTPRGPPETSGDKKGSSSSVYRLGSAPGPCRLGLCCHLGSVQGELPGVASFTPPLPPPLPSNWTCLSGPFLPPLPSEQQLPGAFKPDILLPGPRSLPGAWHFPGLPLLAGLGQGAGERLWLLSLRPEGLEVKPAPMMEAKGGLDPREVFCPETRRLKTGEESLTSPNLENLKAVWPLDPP
# Summary of the method: as §1
# ETS2 = target: T8, ETS2 (Homo sapiens, UniProt P15036 1-469); conditions: protein: recombinant; tags: N-terminal GST; dsDNA, one strand shown
# T8 sequence: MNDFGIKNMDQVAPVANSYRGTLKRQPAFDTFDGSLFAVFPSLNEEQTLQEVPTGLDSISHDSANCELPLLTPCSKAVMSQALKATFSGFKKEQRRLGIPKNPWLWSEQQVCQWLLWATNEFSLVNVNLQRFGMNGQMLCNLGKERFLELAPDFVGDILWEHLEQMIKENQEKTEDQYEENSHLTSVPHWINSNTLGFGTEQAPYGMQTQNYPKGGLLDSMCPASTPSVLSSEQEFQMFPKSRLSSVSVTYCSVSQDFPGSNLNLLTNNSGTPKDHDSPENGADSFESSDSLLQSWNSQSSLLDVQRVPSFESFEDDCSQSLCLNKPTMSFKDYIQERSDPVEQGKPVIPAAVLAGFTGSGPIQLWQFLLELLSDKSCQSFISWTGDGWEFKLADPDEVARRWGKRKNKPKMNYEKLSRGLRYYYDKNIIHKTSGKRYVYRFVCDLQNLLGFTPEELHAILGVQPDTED
# Summary of the method: as §1
# SPDEF = target: T9, SPDEF (Homo sapiens, UniProt O95238 1-335); conditions: protein: recombinant; tags: N-terminal GST; dsDNA, one strand shown
# T9 sequence: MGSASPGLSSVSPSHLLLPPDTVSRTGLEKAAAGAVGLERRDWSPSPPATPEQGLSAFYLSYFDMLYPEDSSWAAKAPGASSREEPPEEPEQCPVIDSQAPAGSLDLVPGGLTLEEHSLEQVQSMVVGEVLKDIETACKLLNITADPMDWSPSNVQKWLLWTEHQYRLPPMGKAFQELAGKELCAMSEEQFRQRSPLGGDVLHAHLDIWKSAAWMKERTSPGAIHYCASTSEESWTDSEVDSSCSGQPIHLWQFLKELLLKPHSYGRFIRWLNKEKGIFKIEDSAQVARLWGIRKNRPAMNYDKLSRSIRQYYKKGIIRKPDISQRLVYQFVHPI
# Summary of the method: as §1
# ETV7 = target: T10, ETV7 (Homo sapiens, UniProt Q9Y603 1-341); conditions: protein: recombinant; tags: N-terminal GST; dsDNA, one strand shown
# T10 sequence: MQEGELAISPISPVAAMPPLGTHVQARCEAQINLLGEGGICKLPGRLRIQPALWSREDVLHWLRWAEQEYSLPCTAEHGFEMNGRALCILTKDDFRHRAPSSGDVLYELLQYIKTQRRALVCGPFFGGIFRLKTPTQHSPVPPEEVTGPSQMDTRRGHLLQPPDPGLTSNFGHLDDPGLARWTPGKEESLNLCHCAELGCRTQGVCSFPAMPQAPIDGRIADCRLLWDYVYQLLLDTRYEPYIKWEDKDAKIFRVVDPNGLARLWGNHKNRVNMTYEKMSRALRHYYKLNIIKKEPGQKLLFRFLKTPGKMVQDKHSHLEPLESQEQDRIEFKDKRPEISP
# Summary of the method: as §1
# ELF5 = target: T11, ELF5 (Homo sapiens, UniProt Q9UKW6-2 1-255); conditions: protein: recombinant; tags: N-terminal GST; dsDNA, one strand shown
# T11 sequence: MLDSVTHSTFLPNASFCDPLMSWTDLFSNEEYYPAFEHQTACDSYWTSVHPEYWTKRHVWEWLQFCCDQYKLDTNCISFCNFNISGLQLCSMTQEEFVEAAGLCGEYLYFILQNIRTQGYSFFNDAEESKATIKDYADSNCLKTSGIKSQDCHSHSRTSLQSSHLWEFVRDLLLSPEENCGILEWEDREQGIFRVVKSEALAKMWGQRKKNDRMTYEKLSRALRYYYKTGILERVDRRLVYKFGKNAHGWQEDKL
# Summary of the method: as §1
# ETV3 = target: T12, ETV3 (Homo sapiens, UniProt P41162-2 1-143); conditions: protein: recombinant; tags: N-terminal GST; dsDNA, one strand shown
# T12 sequence: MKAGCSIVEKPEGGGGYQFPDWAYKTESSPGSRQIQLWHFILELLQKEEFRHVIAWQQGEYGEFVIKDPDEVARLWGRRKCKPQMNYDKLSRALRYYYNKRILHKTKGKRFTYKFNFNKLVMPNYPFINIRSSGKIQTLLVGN
# Summary of the method: as §1
# ETV6 = ETV6 (Homo sapiens, UniProt P41212 1-452); conditions: protein: recombinant; tags: N-terminal GST; dsDNA, one strand shown
# Sequence of ETV6 (P41212 whole entry): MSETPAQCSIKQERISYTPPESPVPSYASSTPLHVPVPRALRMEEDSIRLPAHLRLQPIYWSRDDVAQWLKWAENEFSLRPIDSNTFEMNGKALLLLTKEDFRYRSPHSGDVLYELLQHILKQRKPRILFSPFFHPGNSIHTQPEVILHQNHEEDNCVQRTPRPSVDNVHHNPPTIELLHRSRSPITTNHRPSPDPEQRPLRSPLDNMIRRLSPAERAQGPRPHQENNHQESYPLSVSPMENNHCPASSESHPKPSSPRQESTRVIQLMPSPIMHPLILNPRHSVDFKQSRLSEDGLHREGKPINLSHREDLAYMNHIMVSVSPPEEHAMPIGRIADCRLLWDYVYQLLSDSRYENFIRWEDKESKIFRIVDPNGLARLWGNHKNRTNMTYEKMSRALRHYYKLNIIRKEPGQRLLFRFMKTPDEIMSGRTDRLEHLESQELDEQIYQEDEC
# Summary of the method: as §1
sequence,measurement,setting,value
AATATG,binding signal,FEV,"1.12 fold enrichment (6-mer frequency, TF over GST control)"
same,binding signal,ETV5,"1.2 fold enrichment (6-mer frequency, TF over GST control)"
same,binding signal,HSF1,"1.12 fold enrichment (6-mer frequency, TF over GST control)"
same,binding signal,SPIC,"1.28 fold enrichment (6-mer frequency, TF over GST control)"
same,binding signal,ELF4,"1.16 fold enrichment (6-mer frequency, TF over GST control)"
same,binding signal,ELK4,"1.18 fold enrichment (6-mer frequency, TF over GST control)"
same,binding signal,ETV2,"1.07 fold enrichment (6-mer frequency, TF over GST control)"
same,binding signal,ELF3,"1.21 fold enrichment (6-mer frequency, TF over GST control)"
same,binding signal,CRX,"1.1 fold enrichment (6-mer frequency, TF over GST control)"
same,binding signal,ETV1,"1.13 fold enrichment (6-mer frequency, TF over GST control)"
same,binding signal,ERF,"1.07 fold enrichment (6-mer frequency, TF over GST control)"
same,binding signal,ETV3L,"1.15 fold enrichment (6-mer frequency, TF over GST control)"
same,binding signal,ETS2,"1.15 fold enrichment (6-mer frequency, TF over GST control)"
same,binding signal,SPDEF,"1.08 fold enrichment (6-mer frequency, TF over GST control)"
same,binding signal,ETV7,"1.21 fold enrichment (6-mer frequency, TF over GST control)"
same,binding signal,ELF5,"1.1 fold enrichment (6-mer frequency, TF over GST control)"
same,binding signal,ETV3,"1.14 fold enrichment (6-mer frequency, TF over GST control)"
same,binding signal,ETV6,"1.14 fold enrichment (6-mer frequency, TF over GST control)"
